Compound activity from PubChem.
HT1080 IDH1KD tx – kills HT-1080 cells with IDH1 knockdown | HT-1080 IDH1 knockdown viability, ATP luminescence, 48 h | Potency, µM (series often up to 46.1 µM), most hits filed as cytotoxic | 360,000 tested, 2% active | AID 686971
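After a 2 h attachment period, IDH1KD HT-1080 cells took pin-transferred compound for 48 h at 37 °C; ATP-based luminescence after 10 min room-temperature reagent incubation reported viability.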
DT40 TDP1 no CPT – qHTS for Inhibitors of human tyrosyl-DNA phosphodiesterase 1 (TDP1): qHTS in cells in absence of CPT | DT40 Tdp1-/- hTDP1 cells, no CPT, ATP luminescence, 48 h | Potency, µM (highest dose often 46.2 µM), usual class: inhibitors | 420,000 tested, 15% active | AID 686978, 2013; further: nearly all actives have a fitted effect of over 55% in size
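Camptothecin absent (DMSO only). Human TDP1-complemented DT40 knockout cells, 400 cells/well, 37 °C for minimum 48 hr; ATP measured via CellTiter-Glo, 30 min dark incubation, luminescence.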
IL1B secr inh – inhibitors of inflammasome signaling (IL-1 beta secretion); AID 743279; activity change, % at 57.5 µM; 360,000 tested, 4.7% active; THP-1 LPS/ATP IL-1B secretion, AlphaLISA, 16 h; active compounds read low; in the data active means activity change below about -50%; inconclusive means mostly about -30% to -49%
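Secreted IL-1B measured by AlphaLISA bead assay after 16 h compound exposure of THP-1 cells; compounds (final up to 57.5 uM) added 1 h before LPS (250 ng/mL) and ATP (1.25 mM) stimulation; lower signal means less secretion.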
TDP1 cell CPT – growth inhibition of DT40 Tdp1-/-;hTDP1 cells with camptothecin (screen for TDP1 inhibitors); chicken DT40 Tdp1-/-;hTDP1 cells + 20 nM CPT, ATP luminescence, 48 h; Potency, µM (titrated, usually from 46.2 µM), hits mostly inhibitors; 420,000 tested, 12% active; further: nearly all actives have a fitted effect of over 55% in size
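Chicken DT40 Tdp1-/- cells stably complemented with human TDP1 were seeded at 400 cells/well in medium containing 20 nM camptothecin, exposed to pin-transferred compounds, and grown at 37 °C for at least 48 hr. Viability was read as ATP luminescence.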
HT1080NT lethal – kills 2HG-producing HT-1080-NT fibrosarcoma cells; 360,000 tested, 1.6% active; AID 686970; Potency, µM (titrated, usually from 46.1 µM), hits mostly cytotoxic; HT-1080-NT fibrosarcoma viability, CellTiter-Glo ATP luminescence, 48 h;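 further: NT is the 2HG producing partner of a matched IDH1 knockdown line; nearly all actives have a fitted effect of over 55% in size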
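HT-1080-NT; 750 cells/well; 5% FBS RPMI; 48 h compound, 37 degrees C; CellTiter-Glo luminescence; curve fitting and curve-class assignment.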
12-LOX inh – inhibitors of human 12S-lipoxygenase ALOX12; AID 1671190; purified 12hLO, xylenol orange hydroperoxide absorbance; 580,000 tested, 1.1% active; Potency, µM (doses to about 108 µM), actives largely listed as inhibitors
Target sequence (P18054 whole entry, looked up): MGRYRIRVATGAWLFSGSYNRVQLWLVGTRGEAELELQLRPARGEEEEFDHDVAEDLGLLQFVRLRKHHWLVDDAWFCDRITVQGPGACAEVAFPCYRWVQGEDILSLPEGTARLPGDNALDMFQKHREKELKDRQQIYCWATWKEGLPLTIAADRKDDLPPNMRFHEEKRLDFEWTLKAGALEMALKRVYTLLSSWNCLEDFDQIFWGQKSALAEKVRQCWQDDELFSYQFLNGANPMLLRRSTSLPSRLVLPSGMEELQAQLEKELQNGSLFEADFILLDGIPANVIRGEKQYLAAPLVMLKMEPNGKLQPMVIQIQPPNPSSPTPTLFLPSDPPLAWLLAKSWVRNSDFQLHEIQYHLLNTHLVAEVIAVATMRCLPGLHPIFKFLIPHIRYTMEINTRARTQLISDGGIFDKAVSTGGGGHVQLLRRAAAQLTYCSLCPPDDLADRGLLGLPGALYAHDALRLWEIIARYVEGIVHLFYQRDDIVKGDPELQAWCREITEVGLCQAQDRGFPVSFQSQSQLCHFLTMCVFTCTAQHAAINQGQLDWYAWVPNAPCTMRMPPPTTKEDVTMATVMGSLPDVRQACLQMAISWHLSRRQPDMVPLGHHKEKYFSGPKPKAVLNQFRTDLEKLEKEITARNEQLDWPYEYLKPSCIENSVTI
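Purified human 12hLO at 150 nM in 25 mM Hepes, 0.01% Triton X-100, pH 7.0, preincubated 15 min at room temperature with compound. Reaction started with 40 uM arachidonic acid, 30 min at room temperature. Hydroperoxide measured by Fe-xylenol orange, 573/405 nm absorbance ratio.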
A number is an active result; – = inactive; ? = inconclusive; · = not tested or not shown; ! = a repeat was not active; [ ] = another dose, or the depositor's remark. The sample as a whole holds a higher share of hits than the screen did. Unless noted, the call rests on the fitted dose curve; in most records, active means well fitted curve in the direction sought with a large enough effect; inconclusive means small, poorly fitted or top-dose-only effect, or another doubt; inactive means no such curve, though single readings can be large; an effect the other way counts as inactive or inconclusive.

SMILES	HT1080 IDH1KD tx	DT40 TDP1 no CPT	IL1B secr inh	TDP1 cell CPT	HT1080NT lethal	12-LOX inh
CC(OC(=O)c1ccc([N+](=O)[O-])s1)C(=O)NC1CCCCC1C (stereo unspecified)	–	?	–	23.1µM	–	–
Cc1ccc(C)c(Nc2nn3c(=O)c4ccc(C(=O)NCc5ccccc5)cc4nc3s2)c1	·	7.31µM	·	5.17µM	·	–
COc1ccc(NS(=O)(=O)c2ccc(-c3cnc(C4CC4)o3)cc2)cc1OC	14.6µM	1.64µM	–	2.06µM	14.6µM	–
CCCCc1c(-c2ccccc2Br)ncn1CCc1ccccc1OC	?	20.6µM	-79.0	14.6µM	?	?
Cc1ccc(OCc2nnc(SCc3nc4ccccc4[nH]3)n2Cc2ccco2)cc1	–	18µM	–	15µM	–	–
CCN1CSC(=S)N(Cc2ccc(OC)cc2)C1	–	4.61µM	–	5.17µM	–	–
O=C(NCCNC(=O)c1cccc2cccnc12)c1cccc2cccnc12	·	·	·	·	·	–
CCOC(=O)Cc1csc(NC(=O)COc2ccc(C)cc2)n1	–	?	–	?	–	–
Cn1cnc2c(oc3nc(C4CCCCC4)c4c(c32)CCC4)c1=O	·	·	·	·	·	–
O=c1c2c3c(sc2n(Cc2ccccc2F)c(=O)n1-c1ccc(Cl)cc1)CCCC3	·	–	·	–	·	–
COC(=O)c1ccccc1OC	·	·	·	·	·	–
Cc1ccccc1-c1nc(C#N)c(NCCCN(C)C)o1	·	·	·	·	·	–
CCn1c(/C=C\c2ccccc2C)nc2ccccc2c1=O	–	13µM	–	23.1µM	–	–
O=C(Nc1cccc(Cl)c1)C1CCCN(c2ncnc3c2nc2n3CCCCC2)C1 (stereo unspecified)	·	?	·	5.2µM	·	?
COCCN(C)C[C@@H]1CN(c2cc(C)c3ccc(SC)cc3n2)C[C@@H]1CO	·	·	·	·	·	–
COc1ccc(Cl)cc1C(=O)NNC(=O)C1CCCC(C(F)(F)F)C1 (stereo unspecified)	·	·	·	·	·	–
CC1CCCCN1S(=O)(=O)c1coc(C(N)=O)c1 (stereo unspecified)	–	–	–	–	–	–
CC1CCN([C@@H]2[C@H](O)[C@H](CO)O[C@@H]2CN(Cc2ccc(F)cc2)Cc2ccc(F)cc2)CC1	·	·	·	·	·	–
CCN(CC)c1cc(NCCO)c([N+](=O)[O-])c2nonc12	–	–	–	–	–	?
CC(C)C(C)NC(=O)COC(=O)c1ccc2c(c1)NC(=O)CS2 (stereo unspecified)	·	·	·	·	·	–
Cc1cccc(NC(=O)CN2C(=O)NC3(CCC(C)CC3)C2=O)c1C (stereo unspecified)	·	·	·	·	·	–
CC(C)c1[nH]nc2c1C(C1C=CCCC1)C(C#N)=C(N)O2 (stereo unspecified)	?	13µM	-87.8	16.4µM	?	?
Cc1ccc(Oc2nc(CN3CCOCC3)nc3sc4c(c23)CCC(C)C4)cc1 (stereo unspecified)	–	?	-57.3	?	–	–
CCCn1c(C)cc(C(=O)CSc2nc3cc(S(N)(=O)=O)ccc3n2CC)c1C	·	·	·	·	·	–
O=C1NCc2ccccc2CC12CCCN2CC1=CCCCC1 (stereo unspecified)	·	·	·	·	·	–[6.33 µM]
SMILES	HT1080 IDH1KD tx	DT40 TDP1 no CPT	IL1B secr inh	TDP1 cell CPT	HT1080NT lethal	12-LOX inh
CN[C@H]1CC[C@@H](c2ccc(Cl)c(Cl)c2)c2ccccc21	·	15µM	–	15µM!	7.31µM	?
O=[N+]([O-])c1ccccc1/C=N\Nc1nccs1	–	–	–	–	–	–
Cc1ccc(S(=O)(=O)N2CCN(c3ncnc4scc(-c5ccccc5)c34)CC2)cc1	–	23µM	–	?	–	–
O=[N+]([O-])c1ccc2[nH]c(O)c(N=NC(=S)Nc3cccnc3)c2c1	–	–	–	–	–	?
O=C(Nc1cccc(Cl)c1)c1ccc(F)c(S(=O)(=O)N2CCC3(CC2)OCCO3)c1	·	13µM	·	15µM	·	?
COc1ccc2c(c1)OC[C@H]1[C@H]2N2C(=O)CN(Cc3ccc(Cl)cc3)C(=O)[C@@]2(C)[C@H]1c1ccccc1	–	?	?	8.2µM	–	?
Cc1ccccc1CSc1cn(CC(=O)N2CCCCC2)c2ccccc12	·	16µM	·	13µM	·	–
CCN(CC)C(=O)[C@H]1C[C@H](CC(=O)NC/C=C(\C)CCC=C(C)C)C(=O)N2CCc3c([nH]c4cc(CCC(=O)N(C)C)ccc34)[C@]12C	–	14.6µM	?	16.4µM	–	·
CC(NNC(=S)N1CCCCCC1)c1ccc2ccccc2n1 (stereo unspecified)	?	0.0082µM	–	0.0082µM	23µM	?
COc1ccc(-c2cc(C(C)=O)c(C)n2CCC(=O)Nc2cc(C)ccc2OC)cc1	·	18µM	·	16µM	·	–
COc1ccc(OC)c(NCc2cccn2-c2nnc(N3CCC(C)CC3)s2)c1	·	2.59µM	·	2.91µM	·	–
COc1ccc(-n2c(N)c(C(=O)Nc3c(C)n(C)n(-c4ccccc4)c3=O)c3nc4ccccc4nc32)cc1	–	?	–	–	–	–
Cc1nc2ccc(NS(=O)(=O)c3ccc(C)c(C)c3)cc2s1	?	10µM	–	15µM	–	–
Cn1ccnc1C(=O)N1CCC(C2CCN(S(C)(=O)=O)CC2)C1 (stereo unspecified)	·	·	·	·	·	–
CSc1cccc(NC(=O)Cn2c(Nc3cc(C)cc(C)c3)nc(C)cc2=O)c1	·	·	·	·	·	–
COc1ccc(C(CCN2CCN(c3ccccc3)CC2)c2c(OC)cc(OC)c3c(-c4ccccc4)cc(=O)oc23)cc1 (stereo unspecified)	–	?	–	?	–	–
CC1CC(C)CN(S(=O)(=O)c2ccccc2[N+](=O)[O-])C1 (stereo unspecified)	–	13µM	–	13µM	–	–
CCCc1c(-c2ccccc2OC)ncn1CCc1ccccc1OC	·	·	·	·	·	–
CCOC(=O)C1=C(COC(=O)/C=C/c2ccc(SC)cc2)NC(=O)NC1C (stereo unspecified)	–	?	–	–	–	–
COc1ccccc1N1CCN(C(=O)c2ccc3nc(-c4ccco4)c(-c4ccco4)nc3c2)CC1	?	21µM	?	?	?	?
Cc1ccc2cc(C(=O)NCCN(C(C)C)C(C)C)[nH]c2c1	·	·	·	·	·	–
O=C(O)C(Cc1ccccc1)C(C(=O)O)c1ccccc1 (stereo unspecified)	·	·	·	·	·	–
O=S(=O)(c1ccc2c(c1)CCO2)N1CCN(Cc2ccccc2)CC1	·	·	·	·	·	–
N#Cc1c(NC(=O)/C=C/c2ccco2)sc2c1CCCC2	?	0.411µM	–	0.231µM	0.581µM	35.5µM
COc1ccc(CNC(=O)[C@@]23CCCC[C@H]2N(C)C(=O)CC3)cc1	·	·	·	·	·	–
N#CC1=C(N)Oc2cc(N)ccc2C1c1cc(Br)cs1 (stereo unspecified)	2.9µM	?	-66	?	2.1µM	–
C=C1SC(Nc2c(C)cccc2C)=NC12CCCCC2	–	?	·	?	–	?
Cn1ccnc1C(NC(=O)Nc1ccc(F)cc1)c1ccccc1F (stereo unspecified)	·	·	·	·	·	–
CCOc1cc(C(=O)Nc2ccccc2O)ccc1OC(F)F	·	·	·	·	·	–
Cc1onc(-c2ccc(Cl)cc2Cl)c1-c1csc(N/N=C/c2ccccc2Cl)n1	–	12µM	–	?	–	–
